# The supplement of paper PMC4022240
# ± gives the standard deviation.
# T1: HaloTag-ATRX ADD domain (163-292)
# T1 chain: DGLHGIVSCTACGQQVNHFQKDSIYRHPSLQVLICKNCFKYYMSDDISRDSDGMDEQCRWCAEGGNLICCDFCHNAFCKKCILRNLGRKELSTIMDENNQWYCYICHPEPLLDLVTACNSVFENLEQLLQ
# Legend:
# Assay in all cases: peptide microarray binding signal (635 nm), min-max normalized on array (fraction of array maximum); higher = stronger binding
# Conditions in all cases: peptide region: H3 30-42
# [1] = molecular target: T1, HaloTag-ATRX ADD domain (163-292)
# Procedure, shortened: (§1)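 An Axon GenePix 4000B scanned the arrays at 635 nm for signal and at 532 nm to catch misprints. Those arrays held histone 13-mer peptide–cellulose conjugates printed in triplicate on nitrocellulose with a Cy3 tracer, blocked overnight at 4°C and probed for 1 h at 4°C with biotin-labelled HaloTag reader fusions (10 nM to 1 μM) plus streptavidin-Alexa Fluor 647 or with rabbit histone antibodies (1:10,000 to 1:2,000) plus anti-rabbit Alexa 647. Each binding signal is a triplicate-spot mean intensity, scaled min-max within its library.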
# [2] = molecular target: HaloTag-ING2 PHD (mouse Ing2 200-280)
# Procedure, shortened: as §1
# [3] = molecular target: anti-H3K4me3 antibody ab8580
# Procedure, shortened: as §1
# [4] = molecular target: anti-H3K9me3 antibody ab8898
# Procedure, shortened: as §1
# [5] = peptide modifications: H3K36me2 H3K37me3, binder concentration: 1:2,000 dilution
# [6] = peptide modifications: H3K36me2 H3K37me3, binder concentration: 1:10,000 dilution
# [7] = peptide modifications: H3K36me1 H3K37me3, binder concentration: 1:2,000 dilution
# [8] = peptide modifications: H3K36me1 H3K37me3, binder concentration: 1:10,000 dilution
# [9] = peptide modifications: H3K36me1 H3K37me1, binder concentration: 1:2,000 dilution
# [10] = peptide modifications: H3K36me1 H3K37me1, binder concentration: 1:10,000 dilution
# [11] = peptide modifications: H3K36me2, binder concentration: 1:2,000 dilution
# [12] = peptide modifications: H3K36me2, binder concentration: 1:10,000 dilution
# [13] = peptide modifications: H3K36me1 H3K37me2, binder concentration: 1:2,000 dilution
# [14] = peptide modifications: H3K36me1 H3K37me2, binder concentration: 1:10,000 dilution
# [15] = peptide modifications: H3K36me3, binder concentration: 1:2,000 dilution
# [16] = peptide modifications: H3K36me3, binder concentration: 1:10,000 dilution
# [17] = peptide modifications: H3K36me3 H3K37ac, binder concentration: 1:2,000 dilution
# [18] = peptide modifications: H3K36me3 H3K37ac, binder concentration: 1:10,000 dilution
# [19] = peptide modifications: H3K36me2 H3K37ac, binder concentration: 1:2,000 dilution
# [20] = peptide modifications: H3K36me2 H3K37ac, binder concentration: 1:10,000 dilution
# [21] = peptide modifications: H3K36me2 H3K37me1, binder concentration: 1:2,000 dilution
# [22] = peptide modifications: H3K36me2 H3K37me1, binder concentration: 1:10,000 dilution
# [23] = peptide modifications: H3K36me2 H3K37me2, binder concentration: 1:2,000 dilution
# [24] = peptide modifications: H3K36me2 H3K37me2, binder concentration: 1:10,000 dilution
binder,measurement,setting,value
PATGGVKKPHRYR [H3 30-42 P A T G G V Kme2 Kme3 P H R Y R],peptide microarray binding signal,"[1]; peptide modifications: H3K36me2 H3K37me3, binder concentration: 50 nM",0.00266 ± 7.1e-05
same,peptide microarray binding signal,"[1]; peptide modifications: H3K36me2 H3K37me3, binder concentration: 500 nM",0.00343 ± 0.00019
same,peptide microarray binding signal,"[2]; peptide modifications: H3K36me2 H3K37me3, binder concentration: 10 nM",0.00298 ± 6.6e-05
same,peptide microarray binding signal,"[2]; peptide modifications: H3K36me2 H3K37me3, binder concentration: 100 nM",0.00454 ± 0.00042
same,peptide microarray binding signal,[3]; [5],0.0016 ± 0.00015
same,peptide microarray binding signal,[3]; [6],0.00126 ± 3.7e-05
same,peptide microarray binding signal,[4]; [5],0.00429 ± 0.0012
same,peptide microarray binding signal,[4]; [6],0.00133 ± 4e-05
PATGGVKKPHRYR [H3 30-42 P A T G G V Kme Kme3 P H R Y R],peptide microarray binding signal,"[1]; peptide modifications: H3K36me1 H3K37me3, binder concentration: 50 nM",0.00135 ± 1.7e-05
same,peptide microarray binding signal,"[1]; peptide modifications: H3K36me1 H3K37me3, binder concentration: 500 nM",0.00229 ± 8.8e-05
same,peptide microarray binding signal,"[2]; peptide modifications: H3K36me1 H3K37me3, binder concentration: 10 nM",0.00203 ± 8.9e-05
same,peptide microarray binding signal,"[2]; peptide modifications: H3K36me1 H3K37me3, binder concentration: 100 nM",0.00191 ± 0.00013
same,peptide microarray binding signal,[3]; [7],0.000359 ± 2.1e-05
same,peptide microarray binding signal,[3]; [8],0.000514 ± 1.1e-05
same,peptide microarray binding signal,[4]; [7],0.0008 ± 8.7e-05
same,peptide microarray binding signal,[4]; [8],0.000807 ± 1.5e-05
PATGGVKKPHRYR [H3 30-42 P A T G G V Kme Kme P H R Y R],peptide microarray binding signal,"[1]; peptide modifications: H3K36me1 H3K37me1, binder concentration: 50 nM",0.00245 ± 4.3e-05
same,peptide microarray binding signal,"[1]; peptide modifications: H3K36me1 H3K37me1, binder concentration: 500 nM",0.0039 ± 0.00015
same,peptide microarray binding signal,"[2]; peptide modifications: H3K36me1 H3K37me1, binder concentration: 10 nM",0.00424 ± 0.00021
same,peptide microarray binding signal,"[2]; peptide modifications: H3K36me1 H3K37me1, binder concentration: 100 nM",0.000496 ± 9.7e-06
same,peptide microarray binding signal,[3]; [9],0.000189 ± 2e-06
same,peptide microarray binding signal,[3]; [10],0.00559 ± 0.0011
same,peptide microarray binding signal,[4]; [9],0.00157 ± 0.00052
same,peptide microarray binding signal,[4]; [10],0.00254 ± 0.00014
PATGGVKKPHRYR [H3 30-42 P A T G G V Kme2 K P H R Y R],peptide microarray binding signal,"[1]; peptide modifications: H3K36me2, binder concentration: 50 nM",0.00417 ± 0.0002
same,peptide microarray binding signal,"[1]; peptide modifications: H3K36me2, binder concentration: 500 nM",0.00919 ± 0.00057
same,peptide microarray binding signal,"[2]; peptide modifications: H3K36me2, binder concentration: 10 nM",0.0135 ± 0.0016
same,peptide microarray binding signal,"[2]; peptide modifications: H3K36me2, binder concentration: 100 nM",0.0203 ± 0.0023
same,peptide microarray binding signal,[3]; [11],0.0031 ± 0.00053
same,peptide microarray binding signal,[3]; [12],0.00377 ± 0.00013
same,peptide microarray binding signal,[4]; [11],0.00305 ± 0.00012
same,peptide microarray binding signal,[4]; [12],0.00271 ± 7.1e-05
PATGGVKKPHRYR [H3 30-42 P A T G G V Kme Kme2 P H R Y R],peptide microarray binding signal,"[1]; peptide modifications: H3K36me1 H3K37me2, binder concentration: 50 nM",0.00241 ± 8.1e-05
same,peptide microarray binding signal,"[1]; peptide modifications: H3K36me1 H3K37me2, binder concentration: 500 nM",0.00529 ± 0.00037
same,peptide microarray binding signal,"[2]; peptide modifications: H3K36me1 H3K37me2, binder concentration: 10 nM",0.00442 ± 0.00037
same,peptide microarray binding signal,"[2]; peptide modifications: H3K36me1 H3K37me2, binder concentration: 100 nM",0.00709 ± 0.0016
same,peptide microarray binding signal,[3]; [13],0.000245 ± 5.2e-06
same,peptide microarray binding signal,[3]; [14],0.000571 ± 1.1e-05
same,peptide microarray binding signal,[4]; [13],0.00337 ± 0.0001
same,peptide microarray binding signal,[4]; [14],0.000865 ± 2.4e-05
PATGGVKKPHRYR [H3 30-42 P A T G G V Kme3 K P H R Y R],peptide microarray binding signal,"[1]; peptide modifications: H3K36me3, binder concentration: 50 nM",0.00574 ± 0.00018
same,peptide microarray binding signal,"[1]; peptide modifications: H3K36me3, binder concentration: 500 nM",0.007429 ± 7.1e-05
same,peptide microarray binding signal,"[2]; peptide modifications: H3K36me3, binder concentration: 10 nM",0.0195 ± 0.00025
same,peptide microarray binding signal,"[2]; peptide modifications: H3K36me3, binder concentration: 100 nM",0.02445 ± 0.00017
same,peptide microarray binding signal,[3]; [15],0.00383 ± 0.00027
same,peptide microarray binding signal,[3]; [16],0.00468 ± 0.00012
same,peptide microarray binding signal,[4]; [15],0.0031 ± 0.00028
same,peptide microarray binding signal,[4]; [16],0.00219
PATGGVKKPHRYR [H3 30-42 P A T G G V Kme3 Kac P H R Y R],peptide microarray binding signal,"[1]; peptide modifications: H3K36me3 H3K37ac, binder concentration: 50 nM",0.00197 ± 6.4e-05
same,peptide microarray binding signal,"[1]; peptide modifications: H3K36me3 H3K37ac, binder concentration: 500 nM",0.00643 ± 0.0006
same,peptide microarray binding signal,"[2]; peptide modifications: H3K36me3 H3K37ac, binder concentration: 10 nM",0.00603 ± 7.6e-05
same,peptide microarray binding signal,"[2]; peptide modifications: H3K36me3 H3K37ac, binder concentration: 100 nM",0.00128 ± 0.00011
same,peptide microarray binding signal,[3]; [17],0.000566 ± 6.2e-05
same,peptide microarray binding signal,[3]; [18],0.00856 ± 0.0042
same,peptide microarray binding signal,[4]; [17],0.0143 ± 0.0012
same,peptide microarray binding signal,[4]; [18],0.00617 ± 0.0014
PATGGVKKPHRYR [H3 30-42 P A T G G V Kme2 Kac P H R Y R],peptide microarray binding signal,"[1]; peptide modifications: H3K36me2 H3K37ac, binder concentration: 50 nM",0.00094 ± 1.9e-05
same,peptide microarray binding signal,"[1]; peptide modifications: H3K36me2 H3K37ac, binder concentration: 500 nM",0.000857 ± 1.5e-05
same,peptide microarray binding signal,"[2]; peptide modifications: H3K36me2 H3K37ac, binder concentration: 10 nM",0.0544 ± 0.07
same,peptide microarray binding signal,"[2]; peptide modifications: H3K36me2 H3K37ac, binder concentration: 100 nM",0.00354 ± 0.00098
same,peptide microarray binding signal,[3]; [19],0.000529 ± 1.4e-05
same,peptide microarray binding signal,[3]; [20],0.000685 ± 4.7e-05
same,peptide microarray binding signal,[4]; [19],0.000438 ± 1.5e-05
same,peptide microarray binding signal,[4]; [20],0.000461 ± 8.7e-06
PATGGVKKPHRYR [H3 30-42 P A T G G V Kme2 Kme P H R Y R],peptide microarray binding signal,"[1]; peptide modifications: H3K36me2 H3K37me1, binder concentration: 50 nM",0.00476 ± 8.1e-05
same,peptide microarray binding signal,"[1]; peptide modifications: H3K36me2 H3K37me1, binder concentration: 500 nM",0.0141 ± 0.0045
same,peptide microarray binding signal,"[2]; peptide modifications: H3K36me2 H3K37me1, binder concentration: 10 nM",0.00913 ± 0.0015
same,peptide microarray binding signal,"[2]; peptide modifications: H3K36me2 H3K37me1, binder concentration: 100 nM",0.00376 ± 0.0011
same,peptide microarray binding signal,[3]; [21],0.000774 ± 0.00022
same,peptide microarray binding signal,[3]; [22],0.00622 ± 0.002
same,peptide microarray binding signal,[4]; [21],0.00214 ± 0.00062
same,peptide microarray binding signal,[4]; [22],0.00208 ± 0.00019
PATGGVKKPHRYR [H3 30-42 P A T G G V Kme2 Kme2 P H R Y R],peptide microarray binding signal,"[1]; peptide modifications: H3K36me2 H3K37me2, binder concentration: 50 nM",0.00185 ± 1.5e-05
same,peptide microarray binding signal,"[1]; peptide modifications: H3K36me2 H3K37me2, binder concentration: 500 nM",0.00476 ± 0.00025
same,peptide microarray binding signal,"[2]; peptide modifications: H3K36me2 H3K37me2, binder concentration: 10 nM",0.00501 ± 0.00021
same,peptide microarray binding signal,"[2]; peptide modifications: H3K36me2 H3K37me2, binder concentration: 100 nM",0.00227 ± 0.00036
same,peptide microarray binding signal,[3]; [23],0.000396 ± 7e-06
same,peptide microarray binding signal,[3]; [24],0.000799 ± 5.8e-05
same,peptide microarray binding signal,[4]; [23],0.00267 ± 8.5e-05
same,peptide microarray binding signal,[4]; [24],0.00104 ± 2.8e-05
